Source: PubChem BioAssay AID1508600 (Functional Genomics Laboratory (NCATS/FGL), 2020)
Out of some 53,000 sequences screened, about 3,700 (7%) were called active.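 The calls were made as follows: active = gene knockdowns whose robust z-score for IL-1 alpha signal is at least 2 or at most -2, so actives lie on both sides; inactive = the rest.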 The entries come from a sample that favours actives as a whole.

Test: Components of the Cytosolic LPS Sensing Pathway: Gene Identification via Genome-wide siRNA Screen;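 also: robust z of the log signal after scaling to non-targeting control siRNA wells of the plate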
Settings: RAW264.7 macrophages, IL-1a HTRF, actives lie on both sides, screened at 100 nM (by protocol), cells primed 5 h with Pam3CSK4 first
Outline: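 RAW264.7; siRNA 100 nM final, RNAiMAX, 48h 37 degrees C; Pam3CSK4 5 h; LipidA + TransIT-TKO 24 h; IL-1a HTRF; CellTiter-Glo viability; robust z vs negative-control median.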

z-score, inactive:
GGCAUACCGUAAAAGUGGCTT against Olfr73 -1.95
CCCUAGAUGGCCGAAAUAUTT against Dazap1 -1.47
GCAUUAACUGUCUUGAUCCTT against Olfr356 1.41
GGUAAUAAGUCCCAUUUUCTT against Prpmp5 0.817
GGUGUCAGAAGCAGUGUAUTT against Treml1 0.459
GGACCACUUUUUCAGACUCTT against Ralgapa1 0.945
GGAGCUAGACAAAACUAAATT against Vmn2r81 -0.882
GGACUACUCCAGAAAGCUUTT against Wdfy3 -0.0605
GGUCAUUGCAUCUGACAAGTT against Pcdha2 0.109
GCAGUACUAAGGAAGAUAUTT against Nudcd1 -0.842
GGCUCAAAGAAUAUGCCAATT against Rad54b 0.99
GCACAUUUUAGCCUAAUGGTT against Tpm3 -0.785
CGCGUACGACUUCUACAAATT against Hmgcs2 0.775
CCCUCAUGUUUAGCGAGCATT against Kcnj3 0.644
CGAUUUGCCUUAUUUUUCATT against Litaf 1.23
CCGCAUGAACUUCCUACAGTT against Ugt1a1 1.2
GCAGCUAAAACAAGUUUGATT against Sntg2 -0.565
GCGGUGCCAAAGGUAUUAATT against Rad51ap1 -0.0801
GGAGCUUGACAUUAAGGACTT against Erc2 0.809
GGUUGUCAUUCUUAUCCUUTT against Mageb1 0.57
CCUUGUUUUUCACAAAUCATT against Usp7 -0.182
CCUACCCGAUUAUUCUUACTT against C2cd2l 0.125
GGCUUUUAGCUACCUUGUGTT against AW209491 -0.704
GGUCCUCAAUGAAAUGAGATT against Krt12 1.05
GCCACUCACCUAGCAAAGATT against Fbrsl1 -1.36
GGGAAUAAUGUCUAGUUUGTT against Fam126a 0.215
GGACGUAUAUCCUUUUAUGTT against Spaar -0.151
GGCUCGGACCAAAAAAAUUTT against Msantd3 -1.33
GGCACAGACUAAGGUAUAGTT against Adra2c -1.51
GGAUCACGUUUCAAACAUCTT against Mtmr12 0.296
CCUUAGGAUUUGAACGCGUTT against Cutc -0.554
GGAGAACUUCAACAAUGUCTT against Tesc 0.46
GGUGGAACAACUGUUUCAATT against Dyrk3 0.541
GGUAUUUAAUGGAAGCCUGTT against Acp7 -0.537
CGACAGAGUGAAAAUUAAGTT against Setd3 -0.937
CGUUGUUUAUUCCAAAGAGTT against Runx1 0.44
GGAAAUAUAUCUGAAAGGGTT against Sphkap 0.514
GGAAGAAAUGUACAAACUGTT against Spg21 1.63
CCAUACAGAGGUGACAGUUTT against Olfr816 -0.23
GGAUUUCUUCCAGAAGAUGTT against Grhpr -1.54
GGAAAUCCAGAAGCGUGUGTT against Gtpbp3 -0.436
GGAUGUUUGGACAAUCUAUTT against Itga4 0.634
GCACCUCAAAAGAAUUCAUTT against Septin10 1.42
CCUGGAAUCUGUCCCUCAUTT against Olfr262 -0.161
GGAAGAUGGGCUAUUUCAUTT against Gabra6 0.545
CCAAGUUUUCAAAACAAACTT against Aqp3 -0.0587
GGCUAUCUGAUUUUUGUUGTT against Nlrp3 -0.0259
GGCCAAGUGAUAGAGUUCATT against Crygd 1.22
GGAAGAAGUAGCUAAAAACTT against Entpd4 0.488
GGCUCUGUUUAUCCUGGAGTT against Pcdha7 -0.0385
CGUGAAGGAAACUUUUCAGTT against Prmt9 -1.45
CCGCGUCUGUAUUUGAUAUTT against Sccpdh 1.68
GGCAUCAAGUUCUAUCUGUTT against Slc6a11 -0.704
GGAUGGUGUUGUGUUUAAATT against Chst2 0.962
GGCACUUCUUGGACAUCAUTT against Sfxn5 -0.019
GGUGGAAUAUAGCUUCAUCTT against Ifngr2 1.06
GGCAGCCAAGAGAUUGAAUTT against Suclg2 1.09
CCUGUGUGUGAAUCUCGUUTT against C1qb 1.11
GGCUCACACUCCUGUUAAUTT against Fam20c -1.02
CCAGGAUUCCGACUGAAUCTT against Oscp1 -0.367
GGACAUUUUUCAUUUGUGATT against Zfhx4 1.28
GCAGGAGAACUUUUUUAGUTT against Hus1 -1.01
GGACACUUUACAGUGAUUGTT against Skint4 1.1
GGAAAACACGUUCACUAUATT against Elp2 0.021
GGAGAGAUGUUUAUGAAUATT against Slc6a14 -0.429
GGAAAGAGGAAUCAAGAAATT against Slc23a2 -1
CCAGUUGUCUAGACCUGCATT against Ptbp1 -0.301
GGGCACUGACAAACGUAUUTT against Olfr433 -0.34
GCAUCAGAUUAUCUCACUGTT against Mtrf1l 0.261
GCGAUUAACGGAUCGUACCTT against Letmd1 0.192
GGCCCUAUUAGAGAUAAAATT against Robo3 -1.2
GCCAUACACAGUGGCAUAATT against Zfp811 0.395
GGCCAACCUGUUCAUCAGCTT against Bdkrb1 -0.0817
GGUAUCCAAGAAAACCUAUTT against Tnmd 0.475
GGUGUCGAGAAGCCUCAAATT against Arhgap24 -0.617
GGACAGCAUGAUCCUACAATT against Smr2 -0.962
GGAGUGUGUGCUUUUAAAATT against Rabggta 0.248
CAUUGGUAUUGCCAAGGCATT against Olfr1330 0.373
GGAGGUCCAGAAGAAUUAUTT against Pam16 0.957
GGUCAAAAUAGAAGGAGUATT against Klhl4 0.124
GGUGCUGGUUUUUAAGAAATT against Hsbp1 1.84
GGAACAAGAGAAUGAUGAATT against Col5a2 0.343
GCUUAUAAUGGCAAUAUUGTT against Nvl 0.275
GCCCUUAUUAAACCAUUUGTT against Usp9x -0.641
GGUGCAACACUCUCUAUUUTT against Afap1l1 0.963

z-score, active:
CCAGUGCAGGACCUCAUUUTT against Sod1 -2.06
GGAAAGAGCAAACAGUUCCTT against Il1f6 -2.09
GGUGCAAGAUCAAGAACUGTT against C1ra 2.78
GGAUUGCUUCACCACAUGUTT against Fes 2.44
GGGUGCAUAUGUUUGAAGCTT against Copb2 -2.5
GGAUAAAAUUGCUUUACUGTT against Srek1ip1 2.63
UUGUUAUAGCACUUCCAAATT against Vwa3b 2.12
GGGAACGCAACAUUUCUCCTT against Oxld1 2.34
GGGUAUUCCUUCCAACACCTT against Lrrc4 -2.14
GCCAUUGGGUGUAACAUUUTT against Mpp6 3.35
GGAGAAAGUUGAACGUAUUTT against Cct2 -2.58
GGGUUAGGAUACCUCGACUTT against Arnt2 -2.5
GCAUCCUUGACCGAUACUATT against Psmb2 -2.78
GCGACAUAACUGCAUUCAATT against Kcnh1 2.79
GCUUGCUUAUGGCCUAUUATT against Ucma -2.05
GGAACUGCUUACGAAAUACTT against Lama4 -2.33
GGCAUUGAAUUACUUACAUTT against Slk 2.46
GCGCAAGCCGUAUUCGAAGTT against Hoxc12 2.95
GACUUCGGACAAAUGGUGCTT against Lce1f 2.27
GGGUAGAAUGUGUGUGUCUTT against Abhd15 -2.52
GGUGCUAAGAAAAUCAAAGTT against Ryr2 3.64
CGACAGAGGAAGGUAUUGGTT against Gcsh -2.95
GGGACCAGAGGAAACAGAATT against Tnfsf13b -2.21
